Usually Inhibition stands for the relative decrease from the control value, in per cent.

Each structure is given as a SMILES string. Entries with a potency or affinity are not part of this list.

This assay deals with Escherichia coli. As to conditions: Concentration 32 ug.mL-1;; ASSAY_TEST Inhibition of Bacterial Growth; detection method Absorption (OD600); MEDIA CAMHB; plate type 384well; NBS; CORNING #3640; time 18 hr.
On to `O=C(Cn1nc2c3c4c(sc3ncn2c1=O)CCCC4)NCCc1ccc(Cl)cc1`, for which the Inhibition is 2.28%.

Take `O=S(=O)(c1ccc2nncn2c1)N(Cc1ccccc1F)c1ccc(F)c(F)c1`: the Inhibition is -4.39%.

Consider `CCOC(=O)c1ccccc1NC(=O)CSc1nc2ccccc2n2c(C(C)C)nnc12`, for which the Inhibition is listed as -2.48%.

In the case of `CCCNC(=O)Cn1nc2nc(Nc3ccc(F)cc3)ccn2c1=O`, the Inhibition is given as -13.63%.

For `Cc1nnc2ccc(S(=O)(=O)N(Cc3ccc(F)cc3)c3cc(F)cc(F)c3)cn12`, the Inhibition is listed as -6.59%.

Turning to `COc1cccc(Sc2nc3ccccc3n3c(=O)n(CC(=O)Nc4ccc(C)c(C)c4)nc23)c1`, the Inhibition is on record as 0.23%.

As to `CCc1ccc(N(Cc2ccc(F)cc2)S(=O)(=O)c2cccn3c(CC)nnc23)cc1`, the Inhibition is -4.69%.

As for `COc1ccccc1N1CCN(C(=O)CSc2nc3ccccc3n3cnnc23)CC1`, the Inhibition was determined as 4.69%.

`COc1cccc(-n2ccn3c(SCc4cccc(C)c4)nnc3c2=O)c1`: the Inhibition is reported as -5.33%.

Take `CCc1nnc2c(=O)n(CC(=O)Nc3cccc(C#N)c3)c3ccccc3n12`: the Inhibition is 1.69%.

Take `Cc1cc2nn(CC(=O)NC3CCCCC3)c(=O)n2c(Nc2ccc(F)c(C)c2)n1`: the Inhibition stood at 0.19%.

For the compound `Cc1ccccc1Cn1nc2c(=O)n(-c3ccc(Br)cc3)ccn2c1=O`, the Inhibition was found to be 1.73%.

As for `Cc1nnc2ccc(S(=O)(=O)N(Cc3cc(F)cc(F)c3)c3ccccc3)cn12`, the Inhibition is on record as -1.77%.

On to `CCOC(=O)c1ccc(NC(=O)Cn2nc3ccc(-c4ccc(Cl)cc4)nn3c2=O)cc1`, for which the Inhibition is -1.44%.

For the compound `C=Cc1ccc(CN(c2ccc(Cl)cc2)S(=O)(=O)c2cccn3c(C)nnc23)cc1`, the Inhibition was -3.28%.

`COc1ccccc1N1CCN(C(=O)Cn2nc3ccc(-c4ccc(C)c(C)c4)nn3c2=O)CC1`: the Inhibition is -0.61%.

Turning to `O=C(Cn1nc2c(Sc3ccccc3)nccn2c1=O)Nc1ccc2c(c1)OCO2`, the Inhibition is on record as 0.44%.

Consider `Cc1cccc(-c2nc(CSc3nc4ccccc4n4c(C(C)C)nnc34)c(C)o2)c1`, for which the Inhibition was 2.13%.

Turning to `COc1ccc(-c2cc3c4nn(CC(=O)N5CCCc6ccccc65)c(=O)n4ccn3n2)cc1`, the Inhibition turned out to be 1.46%.

With `Cc1cc2nn(CC(=O)NCc3ccco3)c(=O)n2c(Nc2ccc(C)c(F)c2)n1`, the Inhibition is reported as -8.01%.

For the compound `Cc1ccccc1Oc1nccn2c(=O)n(CC(=O)Nc3ccc(C#N)cc3)nc12`, the Inhibition was -0.39%.

`O=C(Cn1nc2c(N3CCOCC3)nccn2c1=O)Nc1ccc2c(c1)OCO2`: the Inhibition was 0.24%.

For the compound `Cc1ccc(-c2cc3c4nn(CC(=O)Nc5ccc6c(c5)OCO6)c(=O)n4ccn3n2)cc1C`, the Inhibition was -12.23%.

For `CCCCOc1ccc(-c2cc3c4nnc(SCC(=O)Nc5ccccc5Cl)n4ccn3n2)cc1`, the Inhibition is reported as -3.41%.

Turning to `CCOC(=O)c1ccccc1NC(=O)Cn1nc2ccc(C(=O)Nc3ccc(OC)cc3)cn2c1=O`, the Inhibition is reported as -8.03%.

The values above are taken from ChEMBL document CHEMBL4513146, “CO-ADD screening of Karazin Kharkiv National University (Ukraine) compounds”.
